Compounds without any hit were thinned out: in the full panel of roughly 79,000, 15% have a hit. Active and inactive are the calls of the source. No stated cut-off is given here; in the data, active means growth inhibition above about 70%; inactive means the rest.
assay: NCI Yeast Anticancer Drug Screen. Data for the sgs1 mgt1 strain (AID 161);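 further: 0% = growth of cultures given vehicle only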; details: S. cerevisiae sgs1 mgt1 strain, at 50.0 µM, stronger effect = higher value
Summary of the method: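 Growth of a repair-deficient yeast mutant was monitored after compound treatment and expressed as inhibition relative to vehicle-treated cultures.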

| SMILES | growth inhibition |
| --- | --- |
| O=C(N/N=C/C=C/c1ccccc1)NNC(=O)c1cc([N+](=O)[O-])cc([N+](=O)[O-])c1 | 38.3% (inactive) |
| N#CC(=C1C=CC(=NOC(=O)c2ccccc2)C=C1)c1ccccc1 | 4.8% (inactive) |
| CC(=O)C(CCCCCCCCCCC(C(C)=O)C(C)=O)C(C)=O | -5.05% (inactive) |
| CN(C)CCCN1CCC2(CCC(C(C)(C)C)CC2)CC1 | -0.3% (inactive) |
| O=S(=O)(O)Cc1cccc2ccccc12 | 11.8% (inactive) |
| CC(=O)C1CC(CCC2([N+](=O)[O-])CCC(C)(O)C(C(C)=O)C2)([N+](=O)[O-])CCC1(C)O (stereo not given) | 6.7% (inactive) |
| CCC1CN1C(=O)c1cc(C(=O)N2CC2CC)cc(C(=O)N2CC2CC)c1 (stereo not given) | 5.5% (inactive) |
| CN(C)CCNCCN | -6.2% (inactive) |
| C[CH2][Sn]([CH2]C)([N](c1ccccn1)c1ccccn1)[N](c1ccccn1)c1ccccn1 | -26.2% (inactive) |
| Brc1ccc(/C=C/c2ccnnc2)cc1 | 34.6% (inactive) |
| C1OC2OC3OCOC3C2O1 (stereo not given) | -2.1% (inactive) |
| C/C(O)=C(/C=NC(=S)c1ccncc1)C(=O)Nc1ccccc1 | -49% (inactive) |
| O=C(O)CCNC(=O)c1ccccc1O | -17.1% (inactive) |
| [N-]=[N+]=Nc1cc(=O)n(-c2ccccc2)c2ccccc12 | -24.6% (inactive) |
| CC(=O)Nc1ccc2c(c1)Cc1cccc(O)c1-2 | 15.9% (inactive) |
| Cc1ccc(S(=O)(=O)[N-]C2C(=O)c3ccccc3C(=O)C2[n+]2cccc(C(N)=O)c2)cc1 (stereo not given) | 9.5% (inactive) |
| O=C(CC(C(=O)c1ccc(F)cc1)c1ccsc1)c1cccs1 (stereo not given) | 26.8% (inactive) |
| CCOCCOCCOC(=O)C(C)O (stereo not given) | 2.25% (inactive) |
| CNC(=O)CCCCC(=O)NC | -2.7% (inactive) |
| C#CCN(N=O)C(=O)NC(CCCCNC(=O)OCc1ccccc1)C(=O)OCc1ccccc1 (stereo not given) | -7.75% (inactive) |

| SMILES | growth inhibition |
| --- | --- |
| O=S(=O)(SSS(=O)(=O)c1ccc(Cl)c(Cl)c1)c1ccc(Cl)c(Cl)c1 | 5.85% (inactive) |
| O=C(O)C(c1ccc(-c2ccccc2)cc1)C1CCCCC1 (stereo not given) | 50.2% (inactive) |
| CC(=O)OC(Cn1cncn1)(Cn1cncn1)c1ccc(Cl)cc1Cl | 58.3% (inactive) |
| CCO/C(O)=c1/s/c(=C2/SC(=S)N(c3ccc(C)cc3)C2=O)n(-c2ccccc2)c1=N | -16.4% (inactive) |
| O=C(N/N=C1\C(=O)N(c2nccs2)C(=O)C(=O)C1c1nc2ccccc2s1)c1ccccc1O (stereo not given) | 20.4% (inactive) |
| CCNC(=O)CCN(C(=O)O)S(=O)(=O)c1ccc(NC(=O)c2ccccc2)cc1 | -2.55% (inactive) |
| C[C@]1(CO)[C@H]2CC[C@@]34C=C[C@@](CO)(CC[C@H]3[C@]2(C)CC[C@H]1O)C4 | 39.6% (inactive) |
| NC(N)=N/N=C/c1c(-c2ccc(Cl)cc2)nc2n1CCS2 | -18% (inactive) |
| O=C(Nc1ccc(Cl)cc1)/C(Cc1cccc[n+]1[O-])=N\Nc1ccc([N+](=O)[O-])cc1[N+](=O)[O-] | -6.2% (inactive) |
| CNC(=O)c1ccccc1CC(O)c1ccccc1 (stereo not given) | 4.75% (inactive) |
| C=C(C)/C=N/NS(=O)(=O)c1ccc(C)cc1 | 6.7% (inactive) |
| CCOC(=O)Nc1nc(-c2ccc(Br)cc2)cs1 | -2.1% (inactive) |
| C=C1C(=O)O[C@@H]2C[C@]3(C)[C@@H](C[C@H]12)[C@](C)(O)CC[C@@H]3O | 1.5% (inactive) |
| CN(C)c1ccc(/C=C(\NC(=O)c2ccccc2)C(=O)NC(CC(=O)O)C(=O)O)cc1 (stereo not given) | 17.9% (inactive) |
| NCc1c(C(N)=O)ncn1Cc1ccccc1 | 5% (inactive) |
| COC1OC(CO)C(O)C(O)C1Br (stereo not given) | 13% (inactive) |
| CCOC(=O)c1ccc(CSc2ccc(N)cc2)c([N+](=O)[O-])c1 | 17.4% (inactive) |
| O=CCCC1CCCCC1 | -4.55% (inactive) |
| Br/C=C\Br | -7.45% (inactive) |
| Nc1cccc(C(F)(F)F)c1[N+](=O)[O-] | -22.4% (inactive) |

Source: PubChem BioAssay (NCI)
